Measured values: PubChem BioAssay (EPA / NIEHS)
Calls of active or inactive are those of the source. The calls were made as follows: active = hit-call score of the fitted dose curve at least 0.9, where 1 is the maximum; inactive = score below 0.9.

Experiments:
Details in all cases: mRNA level, 48 h; actives raise or lower the signal
[1] = read-out: Forkhead box O3 (FOXO3), FOXO3 (gene 2309); experiment: LTEA_HepaRG_FOXO3: Life Technologies and Expression Analysis (LTEA) Assay for Forkhead box O3 (FOXO3) using HepaRG (AID 2283459)
Outline: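 FOXO3 transcript measured by qRT-PCR (normalized to ACTB, GAPDH, POLR2A) after 48 h exposure of HepaRG cells in serum-free induction medium. Duplicates, eight half-log concentrations up to 100 uM, 0.5% DMSO; gain or loss fitted against DMSO.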

[2] = read-out: ABC Transporter (ABCB1), ABCB1 (gene 5243); experiment: LTEA_HepaRG_ABCB1: Life Technologies and Expression Analysis (LTEA) Assay for ABC Transporter (ABCB1) using HepaRG (AID 2283460)
Outline: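 ABCB1 transcript level measured by TaqMan qRT-PCR against three housekeeping genes after 48 h chemical exposure of differentiated HepaRG cells. Top concentration 100 uM, half-log steps, eight points, 0.5% DMSO vehicle; bidirectional fit relative to DMSO.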

[3] = read-out: growth arrest and DNA damage 45 (GADD45B), GADD45B (gene 4616); experiment: LTEA_HepaRG_GADD45B: Life Technologies and Expression Analysis (LTEA) Assay for growth arrest and DNA damage 45 (GADD45B) using HepaRG (AID 2283461)
Outline: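 qRT-PCR read-out (Fluidigm TaqMan, housekeeping-normalized) of mRNA change in human HepaRG cells after 48 h chemical exposure; 8-point curve, top 100 uM, half-log steps, 0.5% DMSO vehicle; gain or loss fitted relative to DMSO baseline.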

[4] = read-out: ABC Transporter (ABCC3), ABCC3 (gene 8714); experiment: LTEA_HepaRG_ABCC3: Life Technologies and Expression Analysis (LTEA) Assay for ABC Transporter (ABCC3) using HepaRG (AID 2283462)
Outline: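 qRT-PCR read-out of ABCC3 transcript, normalized to three housekeeping genes (ACTB, GAPDH, POLR2A), after 48 h chemical exposure of human HepaRG cells. Eight half-log concentrations, highest 100 uM, in 0.5% DMSO; gain or loss fitted relative to DMSO baseline.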

[5] = read-out: ABC Transporter (ABCB11), ABCB11 (gene 8647); experiment: LTEA_HepaRG_ABCB11: Life Technologies and Expression Analysis (LTEA) Assay for ABC Transporter (ABCB11) using HepaRG (AID 2283463)
Outline: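 ABCB11 transcript levels quantified by TaqMan qRT-PCR against three housekeeping genes after 48 h chemical exposure of HepaRG cultures. Concentrations up to 100 uM in half-log steps, 0.5% DMSO vehicle; both induction and suppression scored.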

[6] = read-out: ABC Transporter (ABCC2), ABCC2 (gene 1244); experiment: LTEA_HepaRG_ABCC2: Life Technologies and Expression Analysis (LTEA) Assay for ABC Transporter (ABCC2) using HepaRG (AID 2283464)
Outline: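 qRT-PCR (TaqMan, Fluidigm array) read-out of ABCC2 mRNA, normalized to three housekeeping genes. Differentiated HepaRG cells were treated 48 h in serum-free induction medium with 8-point half-log series from 100 uM in 0.5% DMSO; curves fitted bidirectionally relative to DMSO.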

[7] = read-out: Broad substrate specificity ATP-binding cassette transporter ABCG2 (Homo sapiens) (UniProt Q9UNQ0); experiment: LTEA_HepaRG_ABCG2: Life Technologies and Expression Analysis (LTEA) Assay for ABC Transporter (ABCG2) using HepaRG (AID 2283465)
Outline: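 ABCG2 transcript was quantified by TaqMan qRT-PCR against three housekeeping genes in HepaRG cells. Cells were treated in duplicate for 48 h across an 8-point half-log series up to 100 uM, with 0.5% DMSO vehicle. Gain or loss versus DMSO was fit.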

[8] = read-out: ATP-citrate lyase (ACLY), ACLY (gene 47); experiment: LTEA_HepaRG_ACLY: Life Technologies and Expression Analysis (LTEA) Assay for ATP-citrate lyase (ACLY) using HepaRG (AID 2283466)
Outline: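 ACLY mRNA quantified by qRT-PCR on Fluidigm arrays against three housekeeping genes, after 48 h chemical treatment of HepaRG cells (top concentration 100 uM, half-log steps, 0.5% DMSO vehicle). Up- or down-regulation fitted relative to DMSO.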

[9] = read-out: Peroxisomal acyl-coenzyme A oxidase 1 (ACOX1) gene, ACOX1 (gene 51); experiment: LTEA_HepaRG_ACOX1: Life Technologies and Expression Analysis (LTEA) Assay for Peroxisomal acyl-coenzyme A oxidase 1 (ACOX1) gene using HepaRG (AID 2283467)
Outline: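 ACOX1 transcript levels were quantified by TaqMan qRT-PCR against three housekeeping genes after 48 h chemical exposure of differentiated human HepaRG cells. Exposure used eight half-log steps topping at 100 uM, 0.5% DMSO vehicle, in duplicate. Bidirectional curve fits were made relative to DMSO.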

[10] = read-out: Alkaline Phosphatase, Placental (ALPP) gene, ALPP (gene 250); experiment: LTEA_HepaRG_ALPP: Life Technologies and Expression Analysis (LTEA) Assay for Alkaline Phosphatase, Placental (ALPP) gene using HepaRG (AID 2283468);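 as to AC50: differentiated human HepaRG liver cells in serum-free induction medium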
Outline: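 qRT-PCR readout of ALPP mRNA (Fluidigm TaqMan), normalized to ACTB/GAPDH/POLR2A, after 48 h chemical exposure of HepaRG cells; 8-point half-log series, top 100 uM, 0.5% DMSO vehicle. Bidirectional curve fit versus DMSO baseline.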

[11] = read-out: Bcl-2 (BAD) gene, BAD (gene 572); experiment: LTEA_HepaRG_BAD: Life Technologies and Expression Analysis (LTEA) Assay for Bcl-2 (BAD) gene using HepaRG (AID 2283469)
Outline: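 Read-out: qRT-PCR of BAD mRNA, normalized to three housekeeping genes. Human HepaRG cultures got 48 h chemical exposure in 0.5% DMSO, duplicate eight-point half-log series topping at 100 uM. Gain or loss of signal fitted versus DMSO vehicle.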

[12] = read-out: Bcl-2 (BAX) gene, BAX (gene 581); experiment: LTEA_HepaRG_BAX: Life Technologies and Expression Analysis (LTEA) Assay for Bcl-2 (BAX) gene using HepaRG (AID 2283470)
Outline: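 qRT-PCR read-out of BAX mRNA, normalized to three housekeeping genes, after 48 h chemical exposure of human HepaRG cells in serum-free induction medium; eight-point half-log series, top 100 uM, 0.5% DMSO vehicle; bidirectional fit versus DMSO.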

[13] = read-out: adenosine kinase (ADK) gene, ADK (gene 132); experiment: LTEA_HepaRG_ADK: Life Technologies and Expression Analysis (LTEA) Assay for adenosine kinase (ADK) gene using HepaRG (AID 2283471)
Outline: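 Following 48 h exposure of HepaRG cells in 0.5% DMSO (top concentration 100 uM, duplicate wells), ADK mRNA induction or suppression was measured by qRT-PCR, normalised to ACTB/GAPDH/POLR2A, and fitted bidirectionally relative to vehicle.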

[14] = read-out: Alpha-fetoprotein (AFP) gene, AFP (gene 174); experiment: LTEA_HepaRG_AFP: Life Technologies and Expression Analysis (LTEA) Assay for Alpha-fetoprotein (AFP) gene using HepaRG (AID 2283472)
Outline: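 qRT-PCR (Fluidigm TaqMan) readout of AFP transcript, normalized to three housekeeping genes, fitted bidirectionally against 0.5% DMSO baseline. HepaRG cells received chemicals for 48 h in serum-free induction medium, top concentration 100 uM, half-log steps.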

[15] = read-out: BCL2L11 (gene 10018); experiment: LTEA_HepaRG_BCL2L11: Life Technologies and Expression Analysis (LTEA) Assay for Bcl-2 (BCL2L11) gene using HepaRG (AID 2283473)
Outline: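 HepaRG, 48 h exposure, 8-pt half-log series from 100 uM in 0.5% DMSO, duplicates; qRT-PCR (Fluidigm TaqMan) for BCL2L11, housekeeping-normalized; bidirectional curve fit relative to DMSO baseline.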

[16] = read-out: Apolipoprotein A-V (APOA5) gene, APOA5 (gene 116519); experiment: LTEA_HepaRG_APOA5: Life Technologies and Expression Analysis (LTEA) Assay for Apolipoprotein A-V (APOA5) gene using HepaRG (AID 2283474)
Outline: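 HepaRG, 48 h chemical exposure in serum-free induction medium, 8-pt half-log series (top 100 uM), 0.5% DMSO vehicle, duplicates. Readout: APOA5 mRNA by qRT-PCR, housekeeping-normalized; bidirectional fit vs DMSO baseline.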

[17] = read-out: Apoptosis regulator Bcl-2 (Homo sapiens) (UniProt P10415); experiment: LTEA_HepaRG_BCL2: Life Technologies and Expression Analysis (LTEA) Assay for Bcl-2 gene using HepaRG (AID 2283475)
Outline: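 qRT-PCR read-out (Fluidigm TaqMan) of BCL2 transcript, normalised to three housekeeping genes, after 48 h chemical exposure of HepaRG cells; 8-point half-log series, top 100 uM, 0.5% DMSO vehicle. Gain or loss of signal fitted relative to DMSO baseline.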

[18] = read-out: Bcl-2 (BID) gene, BID (gene 637); experiment: LTEA_HepaRG_BID: Life Technologies and Expression Analysis (LTEA) Assay for Bcl-2 (BID) gene using HepaRG (AID 2283476)
Outline: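 HepaRG, 48 h exposure, 8-pt half-log series, top 100 uM, 0.5% DMSO vehicle, duplicates. Readout: BID mRNA by TaqMan qRT-PCR; housekeeping-normalized; bidirectional curve fit vs DMSO baseline.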

[19] = read-out: Cytochrome P450 (CYP24A1), CYP24A1 (gene 1591); experiment: LTEA_HepaRG_CYP24A1: Life Technologies and Expression Analysis (LTEA) Assay for Cytochrome P450 (CYP24A1) using HepaRG (AID 2283478)
Outline: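 qRT-PCR read-out: CYP24A1 transcript levels normalized to three housekeeping genes, bidirectional curve fits against 0.5% DMSO baseline. Human HepaRG cells treated 48 h with chemicals at eight concentrations from 100 uM in half-log steps.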

[20] = read-out: Caspase-3 (Homo sapiens) (UniProt P42574); experiment: LTEA_HepaRG_CASP3: Life Technologies and Expression Analysis (LTEA) Assay for cysteine-aspartic acid protease (CASP3) using HepaRG (AID 2283477)
Outline: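 HepaRG, 48 h exposure, 8 conc. (top 100 uM, half-log steps, duplicate), 0.5% DMSO vehicle; qRT-PCR of CASP3 transcript, housekeeping-normalised (ACTB/GAPDH/POLR2A); bidirectional curve fit vs DMSO baseline.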

Measured: AC50

Sequence of Caspase-3 (Homo sapiens) (P42574 whole entry, looked up): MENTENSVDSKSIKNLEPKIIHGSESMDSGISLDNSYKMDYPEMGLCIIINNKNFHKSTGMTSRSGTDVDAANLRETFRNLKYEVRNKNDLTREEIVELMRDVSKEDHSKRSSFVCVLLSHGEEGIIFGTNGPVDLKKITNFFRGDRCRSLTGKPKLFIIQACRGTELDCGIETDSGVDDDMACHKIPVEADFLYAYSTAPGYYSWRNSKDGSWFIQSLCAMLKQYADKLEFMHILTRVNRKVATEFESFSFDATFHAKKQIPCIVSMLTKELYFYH
Sequence of Apoptosis regulator Bcl-2 (Homo sapiens) (P10415 whole entry, looked up): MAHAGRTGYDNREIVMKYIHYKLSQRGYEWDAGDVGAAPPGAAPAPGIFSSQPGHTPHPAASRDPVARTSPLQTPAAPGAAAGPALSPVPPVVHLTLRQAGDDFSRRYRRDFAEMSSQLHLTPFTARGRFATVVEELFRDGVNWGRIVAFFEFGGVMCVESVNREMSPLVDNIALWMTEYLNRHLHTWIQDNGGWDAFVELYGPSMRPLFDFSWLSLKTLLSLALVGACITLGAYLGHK
Sequence of Broad substrate specificity ATP-binding cassette transporter ABCG2 (Homo sapiens) (Q9UNQ0 whole entry, looked up): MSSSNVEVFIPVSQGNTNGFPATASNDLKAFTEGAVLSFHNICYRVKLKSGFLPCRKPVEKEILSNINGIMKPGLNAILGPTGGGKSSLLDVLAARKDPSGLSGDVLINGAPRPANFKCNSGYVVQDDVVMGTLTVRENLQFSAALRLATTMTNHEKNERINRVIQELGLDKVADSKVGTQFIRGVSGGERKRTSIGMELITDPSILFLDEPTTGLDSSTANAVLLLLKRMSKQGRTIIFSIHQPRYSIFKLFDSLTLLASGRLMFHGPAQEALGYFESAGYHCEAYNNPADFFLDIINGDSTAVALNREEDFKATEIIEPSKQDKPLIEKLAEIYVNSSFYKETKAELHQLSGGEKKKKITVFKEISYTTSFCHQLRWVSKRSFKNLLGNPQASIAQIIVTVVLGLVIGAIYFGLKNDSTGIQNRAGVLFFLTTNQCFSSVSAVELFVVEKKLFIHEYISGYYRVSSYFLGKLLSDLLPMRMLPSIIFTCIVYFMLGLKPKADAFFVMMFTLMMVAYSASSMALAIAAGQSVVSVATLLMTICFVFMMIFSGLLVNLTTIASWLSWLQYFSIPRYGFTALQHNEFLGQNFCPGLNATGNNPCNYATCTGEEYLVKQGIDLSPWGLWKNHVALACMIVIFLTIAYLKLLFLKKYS

CC1=CC(=O)CC(C)(C)C1
not listed: [20]
inactive: all other assays above

CC(C)(O)c1coc(S(=O)(=O)NC(=O)Nc2c3c(cc4c2CCC4)CCC3)c1
active: [5] 50 µM
not listed: [18]
inactive: all other assays above

CCOC(=O)CC(CC(=O)OCC)(OC(C)=O)C(=O)OCC
not listed: [20]
inactive: all other assays above

O=C(OC[C@H]1O[C@@H](OC(=O)c2cc(O)c(O)c(OC(=O)c3cc(O)c(O)c(O)c3)c2)[C@H](OC(=O)c2cc(O)c(O)c(OC(=O)c3cc(O)c(O)c(O)c3)c2)[C@@H](OC(=O)c2cc(O)c(O)c(OC(=O)c3cc(O)c(O)c(O)c3)c2)[C@@H]1OC(=O)c1cc(O)c(O)c(OC(=O)c2cc(O)c(O)c(O)c2)c1)c1cc(O)c(O)c(OC(=O)c2cc(O)c(O)c(O)c2)c1
inactive: [1] | [2] | [3] | [8] | [9] | [11] | [12] | [13] | [19]
active: [4] 9.66 µM | [5] 7.96 µM | [6] 15.2 µM | [7] 8.88 µM | [10] 3.31 µM | [14] 8.86 µM | [15] 15.2 µM | [16] 6.96 µM | [17] 28.4 µM | [18] 7.63 µM

CC(=O)OCCC(C)C
not listed: [7]
inactive: all other assays above

CCCCCCc1ccc(O)cc1O
not listed: [7]
inactive: all other assays above

O=C(CCCCCCCCc1cccnc1)N1CCC(C=C(c2ccccc2)c2ccccc2)CC1
inactive: [1] | [4] | [6] | [8] | [11] | [13] | [18] | [19]
active: [2] 30.7 µM | [3] 84.6 µM | [5] 14.3 µM | [9] 50 µM | [10] 13.7 µM | [12] 30.9 µM | [14] 24.3 µM | [15] 27.3 µM | [16] 29.6 µM | [17] 16.6 µM | [20] 61.9 µM
